In all, about 390,000 compounds went through this assay and about 610 (0.16%) were called active. Entries that show only a call come without a potency. About 4% were inconclusive and are not listed. This is one part of a sample in which actives are shown more often than they occur. Calls follow the shape of the dose curve; as a rule, active = well fitted inhibition curve with a large enough effect; inconclusive = small, poorly fitted or top-dose-only effect, or effect the other way, or another doubt; inactive = no such curve, though single readings can be large or run the other way.
Assay: Nrf2 qHTS screen for inhibitors: counterscreen for cytotoxicity
Settings: A549 ARE-Fluc cells, CellTiter-Fluor viability, 18-24 h; series mostly up to 46 µM
From the text: NIH Molecular Libraries Probe Production Network [MLPCN]
NIH Chemical Genomics Center [NCGC]
Assay Provider: Shyam Biswal, Johns Hopkins University
Nrf2 is a transcription factor that maintains cellular redox homoestasis and protects cells from xenobiotics. Nrf2 binds to the antioxidant response element (ARE) to induce gene expression of a broad spectrum of genes that encode for antioxidants. […] Finding a small molecule that act as an inhibitor of Nrf2 function would represent a novel therapeutic target that could lead to improvement in survival of patients undergoing chemo- and/or radio- therapy.
So here we implemented a counterscreen to weed out the cytotoxic compounds.
1. Shibata, T., et al., Genetic Alteration of Keap1 Confers Constitutive Nrf2 Activation and Resistance to Chemotherapy in Gallbladder Cancer. Gastroenterology, 2008.
2. Sjoblom, T., et al., The consensus coding sequences of human breast and colorectal cancers. Science, 2006. 314(5797): p. 268-74.
NCGC Assay Protocol Summary:
A concentration-response assay was performed with A549 ARE_Fluc cells which are suspended in 5% FBS OPTI-MEM. Five uL were dispensed into 1536-well white TC-treated plate using the Kalypsys dispenser to achieve a density of 5000 cells/well in all columns except column 1. The plate is incubated at 37deg C at 5% CO2 for 2 hours before 23 nL of compounds are added with the Kalypsys pin tool equipped with a 1,536-pin array containing 10-nL slotted pins (FP1S10, 0.457-mm diameter, 50.8 mm long; V&P Scientific). The control compounds Budesonide and Staurosporine are both added at a concentration of 2mM and Budesonide is also added as a 1:10 titration, starting at 200uM, to achieve dose-response. After an 18-24 hour incubation at 37deg C at 5% CO2, 5ul of medium is added to column 1. Afterwards 1ul of 5x of CellTiter-Fluor (Promega) is added to every well. The plate is then incubated at 37deg C at 5% CO2 for 30 minutes before they are read on the ViewLux (Perkin Elmer) for a fluorescent read Ex=405(10)/Em=525(10) for a 3 second exposure, 2x binning, and high gain. Then 3 uL of 3x BugLite is dispensed into all wells and the plate is incubated at ambient room temperature for 15 minutes. Afterwards another ViewLux read is performed using the clear filter to get a luminescent read with the settings of 40 second exposure, 2x binning, and high gain. Cytotoxicity is assessed through the first fluorescent read and then biochemical activity against Nrf2 is measured in the luminescent read.
Potency is read from the fitted curve at half-maximal effect.

Structure (SMILES)	Potency
COc1ccc2c(CNCCc3ccccc3C)c(C(=O)O)n(Cc3ccccc3C)c2c1	inactive
Cc1ccc(CNc2ncnc3cc(-c4ccc5c(c4)OCO5)ccc23)o1	inactive
CCn1cc(/C=C2/SC(=S)NC2=O)c(C)n1	18.4 µM (active)
CCN(CC)CCC(c1ccc2c(c1)OCO2)c1c(OC)cc(OC)c2c(-c3ccccc3)cc(=O)oc12 (stereo not given)	inactive
COC(=O)Cc1csc(/N=C/c2c(O)n(-c3cccc(C(F)(F)F)c3)c(=O)c3ccccc23)n1	inactive
Cc1ccc(-c2nc(=N)sn2Cc2ccccc2)cc1	inactive
O=C1C[C@@H](c2ccc3ccccc3c2)N1S(=O)(=O)c1ccccc1[N+](=O)[O-]	inactive
COc1ccc(CCn2c3c(c(=O)[nH]c2=S)CN(C(C)C)CN3)cc1OC	inactive
O=C1CCc2cc(S(=O)(=O)Nc3cccc(Oc4ccccc4)c3)ccc2N1	inactive
O=C(Nc1nnc(S(=O)(=O)N2CCCc3ccccc32)s1)c1cccc(F)c1	inactive
COc1ccc(S(=O)(=O)N2CCCC(C(=O)Nc3ccc(NC(=O)c4ccccn4)cc3)C2)cc1 (stereo not given)	inactive
O=C1CCCC2=C1[C@@]1(CCC(c3ccccc3)C1)N=C(Nc1nc3ccccc3o1)N2 (stereo not given in full)	inactive
COc1ccc(Cn2c(C(=O)O)c(CNCc3cccc(OC)c3)c3ccc(C)cc32)cc1	8.2 µM (active)
CCOc1ccc(NC(=O)CSc2nnc3c(n2)[nH]c2ccc(S(=O)(=O)N4CCOCC4)cc23)cc1	inactive
COc1ccc(Br)cc1C1C2C=CCC(C)C2C(=O)N1Cc1ccccc1 (stereo not given)	inactive
Cn1nnnc1Sc1ncnc2scc(-c3ccccc3[N+](=O)[O-])c12	inactive
CC(=O)Nc1ccc(S(=O)(=O)N2N=NC3C2C2CC4C3(CN(C(=O)OC(C)(C)C)S4(=O)=O)O2)cc1 (stereo not given)	inactive
O=[S+]([O-])(c1ccc(OC(F)(F)F)cc1)N1CCN([S+](=O)([O-])c2ccc3c(c2)OCCO3)CC1	inactive
COc1ccc(C2Nc3ccccc3C(=O)N2Cc2ccc(CNC(=O)CO)cc2)cc1COc1ccc(NC(C)=O)cc1 (stereo not given)	inactive
C=CCNC(=O)c1ccc2nc(-c3ccco3)c(-c3ccco3)nc2c1	inactive
Cc1ccc(CN2CCCn3nc(C(=O)NCc4ccccc4Cl)cc3C2=O)cc1	inactive
Cc1ccc(S(=O)(=O)N2CCN(c3nc(-n4cnc5ccccc54)nc4ccccc34)CC2)cc1	inactive
CCOC(=O)C1CCN(c2ncnc3c2c(-c2ccccc2)cn3-c2cccc(C)c2)CC1	inactive
Cc1ccc(/C=C2/SC(=S)N(CCC(=O)NCCCN3CCOCC3)C2=O)cc1	14.6 µM (active)
CCN(CC)c1nc(C#N)nc(OC)n1	inactive
